Results as given in PubChem BioAssay (Tox21).
Values joined by “and” are separate entries in the source; they are usually repeats but may differ in a detail not shown here. Equal values may be shown once. Results filed as inconclusive are left out. More than one record can exist for a structure, and the calls need not agree. Active and inactive are the calls of the source. Unless noted, calls follow the shape of the dose curve; as a rule, active = well fitted curve in the direction sought with a large enough effect in the repeat runs; inconclusive = weak or mixed curves; inactive = no such curve, though single readings can be large; an effect the other way counts as inactive or inconclusive.

Key:
[1] = qHTS assay for small molecules that induce genotoxicity in human embryonic kidney cells expressing luciferase-tagged ATAD5 (AID 651632); also: nearly all actives have a fitted effect of over 15% in size
Procedure, shortened: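 Quantitative HTS in HEK293T expressing luciferase-tagged ATAD5, whose levels rise upon DNA damage. Exposure ran 16 hr at 37C and 5% CO2, with luminescence read 30 min after Amplite addition at room temperature.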

[2] = qHTS assay for small molecule agonists of the p53 signaling pathway - cell viability (AID 651633; calls by dose curve;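 also: p53RE-bla HCT reporter cells with a stable beta-lactamase p53 reporter; series mostly up to about 83 µM; nearly all actives have a fitted effect of over 30% in size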)
Procedure, shortened: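 Viability counter-read: CellTiter-Glo luminescence (30 min, room temperature) in the same p53RE-bla plates. These plates had been exposed to compounds for 16 h at 37 C.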

[3] = qHTS assay for small molecules that induce genotoxicity in human embryonic kidney cells expressing luciferase-tagged ATAD5 - cell viability (AID 651634; calls by dose curve; also: nearly all actives have a fitted effect of over 25% in size)
Procedure, shortened: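 After 15.5 hr incubation with compound at 37C, 5% CO2, HEK293T ATAD5-luciferase cells received CellTiter-Fluor reagent; fluorescence intensity was quantified following 30 min at 37C.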

[4] = qHTS assay for small molecule disruptors of the mitochondrial membrane potential - cell viability (AID 720634; calls by dose curve; also: nearly all actives have a fitted effect of over 20% in size; also: potency is read from the fitted curve at half-maximal effect)
Procedure, shortened: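 ATP-based luminescent viability readout (CellTiter-Glo, 30 min, room temperature) in HepG2 cells multiplexed with the m-MPI membrane potential dye; compound exposure lasted 1 hr at 37 C.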

[5] = qHTS assay for small molecule disruptors of the mitochondrial membrane potential (AID 720635); also: potency is read from the fitted curve at half-maximal effect
Procedure, shortened: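 Mitochondrial membrane potential tracked with Mito-MPS dye, red aggregates (ex 540/em 590 nm) against green monomers (ex 490/em 535 nm). Compound treatment 1 hr at 37C, dye 30 min in HepG2.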

[6] = qHTS assay to test for compound auto fluorescence at 590 nm (red) in HepG2 cells (AID 720674)
Procedure, shortened: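 1 hr compound incubation on HepG2 cells, 37 C, 5% CO2; plate read ex 540 nm / em 590 nm; intensities reported as Rose Bengal sodium equivalents.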

[7] = qHTS assay to test for compound auto fluorescence at 535 nm (green) in HepG2 cells (AID 720675)
[8] = qHTS assay to test for compound auto fluorescence at 460 nm (blue) in HEK293 cells (AID 720678)
Procedure, shortened: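 Blue-channel (Ex/Em 405/460 nm) intensity measured in HEK293 cultures after overnight compound exposure at 37C; signal expressed relative to triamterene. Cells plated 2,000 per well in 10% dialyzed FBS medium and allowed 4-5 hr to attach.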

[9] = qHTS assay to test for compound auto fluorescence at 590 nm (red) in HEK293 cells (AID 720679)
Procedure, shortened: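 Red-channel autofluorescence (Ex/Em 540/590 nm; Rose Bengal sodium reference) was measured after overnight 37C, 5% CO2 exposure of attached HEK293 cells, 2,000 per well in medium with 10% dialyzed FBS.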

[10] = qHTS assay to test for compound auto fluorescence at 535 nm (green) in HEK293 cells (AID 720680)
[11] = qHTS assay to test for compound auto fluorescence at 460 nm (blue) in HEK293 cell free culture (AID 720681)
Procedure, shortened: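 Blue fluorescence (Ex 405/Em 460 nm, triamterene-equivalent) was read immediately after pin transfer of compound or DMSO into medium (DMEM, 10% FBS) without cells.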

[12] = qHTS assay to test for compound auto fluorescence at 535 nm (green) in HEK293 cell free culture (AID 720682)
Procedure, shortened: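 Cell-free medium (DMEM, 10% FBS) receives compound or DMSO by pintool. Plate read directly at Ex 485/Em 535 nm. Signal converted to fluorescein equivalency.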

[13] = qHTS assay to test for compound auto fluorescence at 590 nm (red) in HEK293 cell free culture (AID 720683)
Procedure, shortened: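 Red-channel autofluorescence of compounds in culture medium (DMEM, 10% FBS), no cells, measured at 540/590 nm. Rose Bengal sodium is the reference fluorophore for equivalence.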

[14] = qHTS assay to test for compound auto fluorescence at 590 nm (red) in HepG2 cell free culture (AID 720684)
Procedure, shortened: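 Cell-free; medium MEM + 10% FBS; compound or DMSO added by pintool; read Ex 540/Em 590 nm; Rose Bengal sodium as red reference fluorophore.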

[15] = qHTS assay to test for compound auto fluorescence at 460 nm (blue) in HepG2 cell free culture (AID 720685)
Procedure, shortened: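 Cell-free plates of MEM plus 10% FBS received 23 nL compound or DMSO vehicle; blue-channel (405/460 nm) intensity scored against triamterene as reference fluorophore.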

[16] = qHTS assay to test for compound auto fluorescence at 535 nm (green) in HepG2 cell free culture (AID 720686)
[17] = qHTS assay to test for compound auto fluorescence at 460 nm (blue) in HepG2 cells (AID 720687)
Procedure, shortened: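 Blue-channel autofluorescence (Ex/Em 405/460 nm, triamterene-equivalent) was measured after 1 hr compound exposure at 37 C, 5% CO2. Cells were HepG2, plated overnight at 37 C in MEM plus 10% FBS.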

[18] = target: Glucocorticoid receptor (Homo sapiens) (UniProt P04150); experiment: qHTS assay to identify small molecule agonists of the glucocorticoid receptor (GR) signaling pathway (AID 720691; active = well fitted activation curve with a large enough effect in the signal ratio in the repeat runs, not every such curve was filed as active; the % refers to the signal ratio)
Procedure, shortened: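 Cells: GR-bla HeLa, endogenous GR with stably integrated GRE-beta-lactamase reporter. Treatment 18 h, 37 C, compounds delivered in DMSO. Detection via LiveBLAzer B/G FRET substrate, 2 h RT, fluorescence intensity.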

[19] = target: Glucocorticoid receptor (Homo sapiens) (UniProt P04150); experiment: qHTS assay to identify small molecule antagonists of the glucocorticoid receptor (GR) signaling pathway (AID 720692; active = well fitted inhibition curve with a large enough effect in the signal ratio in the repeat runs, not every such curve was filed as active; the % refers to the signal ratio)
Procedure, shortened: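 Quantitative HTS in antagonist format: HeLa cells expressing endogenous GR and a stably integrated GRE-bla reporter, stimulated with 5 nM dexamethasone (final) alongside test compounds for 18 h.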

[20] = qHTS assay for small molecule agonists of the p53 signaling pathway (AID 651631; calls by dose curve; also: nearly all actives have a fitted effect of over 15% in size)
Procedure, shortened: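 p53RE-bla HCT-116 cells; compounds 16 h, 37 °C; LiveBLAzer B/G FRET substrate 2 h RT; fluorescence intensity read-out, qHTS format.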

Measured: Potency

Sequence of Glucocorticoid receptor (Homo sapiens) (P04150 whole entry, looked up): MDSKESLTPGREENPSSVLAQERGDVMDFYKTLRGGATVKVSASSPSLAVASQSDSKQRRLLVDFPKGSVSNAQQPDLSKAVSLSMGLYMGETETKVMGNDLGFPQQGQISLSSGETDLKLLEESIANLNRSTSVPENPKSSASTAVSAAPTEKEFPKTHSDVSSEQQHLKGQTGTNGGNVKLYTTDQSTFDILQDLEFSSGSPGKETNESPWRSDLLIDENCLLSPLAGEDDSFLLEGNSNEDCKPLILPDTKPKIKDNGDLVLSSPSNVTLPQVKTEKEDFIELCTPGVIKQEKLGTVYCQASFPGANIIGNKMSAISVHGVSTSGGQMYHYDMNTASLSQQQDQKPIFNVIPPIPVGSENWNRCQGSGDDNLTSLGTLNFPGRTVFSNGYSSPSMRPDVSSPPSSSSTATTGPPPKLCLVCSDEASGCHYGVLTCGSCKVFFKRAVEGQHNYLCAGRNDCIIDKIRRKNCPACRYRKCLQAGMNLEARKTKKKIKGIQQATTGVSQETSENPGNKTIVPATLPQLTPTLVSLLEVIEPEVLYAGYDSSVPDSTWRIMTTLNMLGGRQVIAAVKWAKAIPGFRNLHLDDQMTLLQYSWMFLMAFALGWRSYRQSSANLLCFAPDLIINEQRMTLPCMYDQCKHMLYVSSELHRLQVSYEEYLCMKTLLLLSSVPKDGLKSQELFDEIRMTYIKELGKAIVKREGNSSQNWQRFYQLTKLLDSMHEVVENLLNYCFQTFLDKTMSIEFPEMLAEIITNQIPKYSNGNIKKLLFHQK

CCOCCO
not listed: [20]
inactive: all other assays above

C#C[C@]1(O)CC[C@H]2[C@@H]3CCC4=CC(=O)CC[C@@H]4[C@H]3CC[C@@]21CC
inactive and 48.6 µM (active): [4]
not listed: [1] | [19]
inactive: all other assays above

NC(=O)N/N=C/c1ccc([N+](=O)[O-])o1
active: [5] 15.4 µM
not listed: [3]
inactive: all other assays above

O=C1CCCCCN1
not listed: [18] | [19] | [20]
inactive: all other assays above

O=c1cc[nH]c(=O)[nH]1
not listed: [1] | [14]
inactive: all other assays above

NC(=O)c1ccc([N+](=O)[O-])cc1Cl
inactive: all assays above

O=C(O)CCCCC1CCSS1 (stereo unspecified)
inactive: all assays above
